D2 PAM-1 – potentiates the human D2 dopamine receptor allosterically. DiscoveRx D2 beta-arrestin cells, luminescence, 90 min; 100% = 57 uM dopamine signal. potentiation, % (no concentration beside the values). hit rate 0.23% among 360,000; in the data active = potentiation above about 50%; inconclusive = mostly about 30% to 49%
Target sequence (P14416 whole entry, looked up): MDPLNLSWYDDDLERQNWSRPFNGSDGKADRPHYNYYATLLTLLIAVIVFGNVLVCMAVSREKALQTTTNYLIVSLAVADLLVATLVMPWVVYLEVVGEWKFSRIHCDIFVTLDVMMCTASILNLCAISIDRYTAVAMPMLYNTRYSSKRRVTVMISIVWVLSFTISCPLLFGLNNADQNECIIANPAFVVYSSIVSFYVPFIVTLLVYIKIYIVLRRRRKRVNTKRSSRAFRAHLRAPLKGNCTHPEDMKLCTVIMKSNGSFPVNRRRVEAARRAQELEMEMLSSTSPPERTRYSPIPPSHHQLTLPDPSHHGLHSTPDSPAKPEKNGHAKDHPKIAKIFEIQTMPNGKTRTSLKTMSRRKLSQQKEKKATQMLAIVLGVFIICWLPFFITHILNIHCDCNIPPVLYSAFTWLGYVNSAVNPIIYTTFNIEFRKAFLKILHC
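D2 cells co-treated with compound plus 50 nM dopamine (EC20) for 90 min at 37 deg C to detect potentiation. Beta-arrestin recruitment was read as enzyme-fragment luminescence after 1 h at ambient temperature. Full response was set by 57 uM dopamine.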
D2 ag-1 – activates the human D2 dopamine receptor | DiscoveRx PathHunter D2 beta-arrestin, luminescence, 90 min; 100% = 57 uM dopamine signal | activation, % (concentration not given with the values) | hit rate 0.084% among 360,000; in the data active = activation above about 40%; inconclusive = between about 15% and that limit
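DiscoveRx PathHunter D2 beta-arrestin cells (2,100/well) attached overnight, then compound-stimulated 90 min at 37 C in HBSS/10 mM HEPES/0.1% Tween-20 buffer; beta-galactosidase complementation read by luminescence after 1 h at ambient temperature. Dopamine 57 uM final (EC100) as control.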
D2 antagonist – D2 dopamine receptor (human) antagonism; hit rate 2% among 340,000; inhibition, % at 10 µM; AID 485344; HEK293 TREx D2 cells, calcium flux, dopamine EC80; P14416; in the data active = inhibition above about 30%; inactive = below that, where a call was filed; also: 0% is about no effect
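Overnight-induced (tetracycline, 30 C) HEK293 T-REx cells carrying force-coupled D2 receive a no-wash calcium dye, then compound, then EC80 dopamine at 180 s; signals are read kinetically throughout.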
D2 PAM-2 – positive allosteric modulators of human D2 dopamine receptor | HEK293 T-REx D2, calcium flux, EC20 dopamine potentiation | potentiation, % at 10 µM | hit rate 0.34% among 340,000 | AID 485347;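 active = potentiation over 3 SD above the plate norm, cut at about 30% in these data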; also: 0% is about no effect
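Potentiation of an EC20 dopamine calcium response is measured in a force-coupled, tetracycline-inducible Hek293 Trex D2 line. Compound-only kinetic reads over 180 s flag agonists before dopamine addition.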
D2 ag-2 – D2 dopamine receptor (human) agonism; P14416; HEK293 T-REx D2 cells, calcium flux agonist mode; activation, % at 2 µM; hit rate 0.53% among 340,000; AID 485358;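 active = activation over 3 SD above normal in the single-dose calcium agonist read, cut at about 30% in these data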; also: 0% is about no effect
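Agonism scored from kinetic calcium signal (1 read/sec, 180 s) following compound pin transfer, after a 10 s baseline. Cells: HEK293 Trex line expressing inducible D2 receptor coupled to calcium, dye-loaded after overnight culture at 30 C.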
* marks the source's active call; other numbers are inactive results; u = inconclusive; x = no result given. Most compounds without a hit are left out; they make up all but 2.4% or so of the library.

SMILES | D2 PAM-1 | D2 ag-1 | D2 antagonist | D2 PAM-2 | D2 ag-2
Cn1cnc2c(=O)oc3ccc(S(=O)(=O)N4CCN(c5cccc(C(F)(F)F)c5)CC4)cc3c21 | x | x | x | x | 0.3
Cc1ccc(N2C(=O)C(Cl)=C(Nc3c(C)n(C)n(-c4ccccc4)c3=O)C2=O)cc1 | -1.7 | -1.7 | 32.3* | 1.0 | 0.2
OCCOCCN1CCN(C(c2ccccc2)c2ccc(Cl)cc2)CC1 (centres undefined) | -36.0 | -4.0 | 72.0* | -28.9 | 1.7
FC(F)(F)c1ccnc(N2CCN(Cc3cnc(-c4ccccc4)[nH]3)CC2)c1 | -20.5 | 1.3 | 89.5* | -24.5 | 0.2
CCOC(=O)N1CCC(Nc2c(Nc3ccc(C)c(C)c3)c(=O)c2=O)CC1 | -18.1 | 1.3 | 57.0* | -25.6 | -1.5
Cc1cccc(N2C(=O)C(Cl)=C(Nc3c(C)n(C)n(-c4ccccc4)c3=O)C2=O)c1C | -17.7 | 0.9 | 4.0 | -2.3 | 0.7
CSCCC(NC(=O)c1ccco1)C(=O)O (centres undefined) | -5.8 | -2.3 | -12.4 | 31.4* | 0.6
Cc1nc(N2CCN(c3ccccn3)CC2)c2c(C)c(C(=O)N3CCN(c4cccc(Cl)c4)CC3)sc2n1 | -5.3 | -0.7 | 26.3 | 30.7* | 1.6
O=C(C[n+]1ccccc1)N/N=C/c1ccccc1Cl | -0.9 | 5.0 | 35.9* | -19.8 | 0.4
COc1ccc(-c2cc(=O)oc3cc(OCC(=O)NCCCn4ccnc4)ccc23)cc1 | -18.7 | 2.0 | -3.5 | -2.4 | -1.0
COC(=O)c1ccccc1NC(=O)Nc1cccs1 | -23.9 | -2.1 | 37.9* | -6.8 | -0.3
CCN1CCc2c(sc(NC(=O)Nc3ccc(Cl)c(Cl)c3)c2C(N)=O)C1 | -16.1 | 7.4 | 72.5* | -13.3 | 109.4*
CCc1nc(C)cn1S(=O)(=O)c1cc(Br)c(C)cc1OC | -12.0 | -1.3 | -7.0 | 18.3 | -1.5
O=C(c1cc2c(s1)-c1ccccc1OC2)N1CCc2ccccc2C1 | -1.3 | -2.6 | 33.1* | -12.9 | 3.8
COc1ccc(NC(=O)c2ccc(NC(=O)COC(=O)c3cnc(C)cn3)cc2)cc1 | -6.6 | -5.8 | x | -0.1 | x
CC1Cc2nc(SCC(=O)N3CCc4ccccc43)n(C)c(=O)c2S1 (centres undefined) | 4.2 | 0.5 | 7.5 | -6.5 | 1.6
CCOC(=O)c1sc2nc(CSc3ccccc3)nc(N3CCC(C(N)=O)CC3)c2c1C | -1.6 | 1.8 | -7.4 | 12.3 | -0.1
Cc1ccc(SCC(=O)Nc2ccc(C(=O)Nc3ccc(O)cc3)cc2)cc1 | -4.7 | -3.0 | 71.8* | 2.9 | -0.9
Cc1ccc(NC(=O)CCc2nnc3ccc(N4CCC(C)CC4)nn23)nc1 | -9.2 | -3.1 | 32.0* | 10.5 | -0.4
O=C(O)c1ccccc1-c1ccc(/C=c2\sc3nc4cc(Br)cnc4n3c2=O)o1 | -7.1 | -1.5 | -4.9 | -5.3 | 0.2
Cn1c(=O)n(C)c2cc(NS(=O)(=O)c3ccc(F)cc3)c(NCc3ccccc3)cc21 | x | x | x | -6.0 | -0.2
CCn1c(SCC(=O)N/N=C/c2ccc(C)o2)nnc1-c1ccccc1 | -9.1 | -3.5 | 56.8* | -5.0 | 1.1
CN(CCOc1ccccc1)CC(=O)Nc1ccc(Br)cc1F | -7.7 | -0.2 | 52.9* | -0.3 | 0.6
CN(CCN1CCc2ccccc2C1)Cc1nc(Cc2ccccc2F)no1 | -14.5 | 0.8 | 41.0* | -12.0 | -1.5
O=[N+]([O-])c1ccccc1OCC(O)CN1CCN(CC(O)COc2ccccc2[N+](=O)[O-])CC1 (centres undefined) | -65.5 | -1.9 | 92.4* | -22.3 | 1.5
SMILES | D2 PAM-1 | D2 ag-1 | D2 antagonist | D2 PAM-2 | D2 ag-2
O=C(CS(=O)(=O)c1cccc2nsnc12)NCc1ccc(Cl)cc1 | x | x | x | 2.9 | -0.5
Cc1nn(-c2ccccc2)c(C)c1/C=N/NC(=O)CSc1nnc(-c2ccccc2)n1-c1ccc(Cl)cc1 | -3.4 | -4.3 | -8.6 | 35.0* | -1.6
CC(C)CNC(=O)Nc1cc(C(=O)NCc2ccc(C(C)C)cc2)ccc1N1CCCC1 | x | x | x | -1.4 | 0.8
CCCc1cc(=O)[nH]c(SCC(=O)N2CCOCC2)n1 | -1.8 | -7.7 | -0.9 | -1.8 | 1.0
CC(C)(C)c1nc2c(C#N)c(-c3ccc(Cl)cc3)ccn2n1 | 67.8* | u | -25.6 | -0.5 | 0.5
O=C(CN1CCOCC1)Nc1scc2c1c(=O)oc1ccccc12 | -1.7 | -1.0 | 35.7* | -7.0 | 0.0
CCN(CC)S(=O)(=O)c1cc(C(=O)OCC(=O)NC2CCCc3ccccc32)ccc1C (centres undefined) | -17.4 | -3.0 | 36.8* | 3.9 | -0.4
COc1cc(/C=N/NC(=O)CC2(C)OCCCO2)ccc1OCc1ccc(Cl)cc1Cl | -3.4 | -0.8 | 31.0* | -6.1 | 0.1
Cc1cccc(CNC(=O)CN2C(=O)C3CCCCN3c3ccc(C(=O)N4CCCC4)cc32)c1 (centres undefined) | x | x | x | x | -0.2
CCOC(=O)c1ccc(N2C(=O)c3n[nH]c(-c4ccco4)c3C2c2ccccc2OC)cc1 (centres undefined) | x | x | x | -2.0 | 0.3
O=C(Cn1c(=O)oc2cc(S(=O)(=O)NC3CCCC3)ccc21)Nc1ccc(F)c(F)c1 | x | x | x | 1.9 | 0.7
N#Cc1cccc(NC(=O)COC(=O)CCc2ccc(S(=O)(=O)N3CCOCC3)cc2)c1 | 3.5 | -2.8 | 34.4* | 5.7 | -0.1
COc1cccc(C2/C(=C(\O)c3ccc4c(c3)OCCO4)C(=O)C(=O)N2Cc2cccnc2)c1 (centres undefined) | -5.4 | -2.9 | 30.9* | -10.5 | -0.1
c1csc(CSc2nc3ccccc3s2)c1 | 7.4 | -1.0 | 39.1* | 13.4 | 0.4
Cc1cccc(C(=O)NC2CC3CCCC(C2)N3Cc2ccccc2)c1 (centres undefined) | -9.6 | -4.0 | 81.5* | -18.0 | 0.0
COc1ccccc1NC(=O)CSc1oc(-c2cccs2)nc1S(=O)(=O)c1ccccc1 | x | x | x | -11.1 | 1.1
O=C(c1ccc(Oc2ccc([N+](=O)[O-])cc2)cc1)N1CCCCCC1 | -3.3 | -6.5 | 2.6 | -2.7 | -1.0
CCc1ccc(-n2nc(C)c3c(C(=O)Nc4cccc(C(F)(F)F)c4)cc(C)nc32)cc1 | x | x | x | 5.3 | 0.2
COc1cc(NC(=O)C2CC(c3ccccc3O)=NO2)cc(OC)c1OC (centres undefined) | -29.8 | -4.3 | x | x | x
O=C(Nc1ccc(O)cc1)c1ccccc1OCc1ccccc1 | 0.1 | 2.1 | -0.2 | 13.9 | 0.6
CCCOc1ccccc1C(=O)N(Cc1cccc(Br)c1)C1CCS(=O)(=O)C1 (centres undefined) | 3.3 | 2.0 | 47.5* | 1.2 | 0.8
Clc1ccc(-c2ccc(CNCC3CCCO3)o2)cc1 (centres undefined) | -8.5 | 3.2 | 35.2* | -22.8 | -1.7
CC(C)NCC(O)COc1ccc(CCOCC2CC2)cc1 (centres undefined) | -7.5 | -5.7 | -5.2 | -1.7 | 1.7
COc1ccc(CNC(=S)Nc2ccc(F)c(Cl)c2)cc1 | -15.2 | 0.7 | 68.2* | 7.0 | 1.8
CCS(=O)(=O)N1CCc2cc(C(=O)Nc3cccc(C)c3C)ccc21 | x | x | x | -3.0 | 6.2
CCc1nnc(NC(=O)CSc2nccn2Cc2ccc(Cl)cc2)s1 | x | x | x | -4.1 | 0.2
COc1ccc(-c2cc3ccccc3n2CC(O)Cn2nc(C)cc2C)cc1 (centres undefined) | -11.6 | -4.5 | -13.1 | 7.6 | 0.7

High-throughput results deposited in PubChem BioAssay by National Center for Advancing Translational Sciences (NCATS).
